# Data reported in the supplement of paper PMC4466140.
# B1: unnamed (peptide)
# chain: RLSRLLLSLPPESFT
# Target: AgAbp1
# Test: SPOT peptide array binding signal intensity (averaged, normalized) (arbitrary units (background-subtracted, floor 0; scale differs between SH3 domains)); higher = stronger binding of the SH3 domain to the peptide
# Protocol: (§1)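 GST-tagged SH3 domains from S. cerevisiae (Sc), A. gossypii (Ag), C. albicans (Ca) and S. pombe (Sp) were incubated at 10 ug/ml overnight at 4 C on cellulose SPOT membranes carrying 292 synthetic 15-mer peptides mined from the S. cerevisiae proteome (cysteines replaced by serines). Binding was detected with anti-GST antibody, HRP secondary and chemiluminescence, quantified with Genespotter, and reported as normalized spot intensities averaged over biological replicates.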
row,Binder,SPOT peptide array binding signal intensity
1,B1,21.5

# Target: AgBbc1
# Test: as above
# Protocol: as §1
row,Binder,SPOT peptide array binding signal intensity
1,B1,5.5

# Target: AgBem1-D1
# Test: as above
# Protocol: as §1
row,Binder,SPOT peptide array binding signal intensity
1,B1,356

# Target: AgBzz1-D1
# Test: as above
# Protocol: as §1
row,Binder,SPOT peptide array binding signal intensity
1,B1,101

# Target: AgBzz1-D2
# Test: as above
# Protocol: as §1
row,Binder,SPOT peptide array binding signal intensity
1,B1,145

# Target: AgCyk3
# Test: as above
# Protocol: as §1
row,Binder,SPOT peptide array binding signal intensity
1,B1,2

# Target: AgFus1
# Test: as above
# Protocol: as §1
row,Binder,SPOT peptide array binding signal intensity
1,B1,878

# Target: AgHof1
# Test: as above
# Protocol: as §1
row,Binder,SPOT peptide array binding signal intensity
1,B1,96.5

# Target: AgHse1
# Test: as above
# Protocol: as §1
row,Binder,SPOT peptide array binding signal intensity
1,B1,1240

# Target: AgLsb1
# Test: as above
# Protocol: as §1
row,Binder,SPOT peptide array binding signal intensity
1,B1,17.8

# Target: AgLsb4
# Test: as above
# Protocol: as §1
row,Binder,SPOT peptide array binding signal intensity
1,B1,108

# Target: AgMyo5
# Test: as above
# Protocol: as §1
row,Binder,SPOT peptide array binding signal intensity
1,B1,≤ 0

# Target: AgNbp2
# Test: as above
# Protocol: as §1
row,Binder,SPOT peptide array binding signal intensity
1,B1,47.5

# Target: AgRvs167
# Test: as above
# Protocol: as §1
row,Binder,SPOT peptide array binding signal intensity
1,B1,6.5

# Target: AgSho1
# Test: as above
# Protocol: as §1
row,Binder,SPOT peptide array binding signal intensity
1,B1,70

# Target: AgSla1-D1-D2
# Test: as above
# Protocol: as §1
row,Binder,SPOT peptide array binding signal intensity
1,B1,85

# Target: AgSla1-D3
# Test: as above
# Protocol: as §1
row,Binder,SPOT peptide array binding signal intensity
1,B1,5.5

# Target: CaAbp1-D1
# Test: as above
# Protocol: as §1
row,Binder,SPOT peptide array binding signal intensity
1,B1,152

# Target: CaAbp1-D2
# Test: as above
# Protocol: as §1
row,Binder,SPOT peptide array binding signal intensity
1,B1,48

# Target: CaBbc1
# Test: as above
# Protocol: as §1
row,Binder,SPOT peptide array binding signal intensity
1,B1,73.5

# Target: CaBem1-D1
# Test: as above
# Protocol: as §1
row,Binder,SPOT peptide array binding signal intensity
1,B1,1

# Target: CaBzz1-D1
# Test: as above
# Protocol: as §1
row,Binder,SPOT peptide array binding signal intensity
1,B1,46

# Target: CaBzz1-D2
# Test: as above
# Protocol: as §1
row,Binder,SPOT peptide array binding signal intensity
1,B1,138

# Target: CaCyk3
# Test: as above
# Protocol: as §1
row,Binder,SPOT peptide array binding signal intensity
1,B1,17

# Target: CaFus1
# Test: as above
# Protocol: as §1
row,Binder,SPOT peptide array binding signal intensity
1,B1,3850

# Target: CaHof1
# Test: as above
# Protocol: as §1
row,Binder,SPOT peptide array binding signal intensity
1,B1,0.5

# Target: CaHse1
# Test: as above
# Protocol: as §1
row,Binder,SPOT peptide array binding signal intensity
1,B1,33.5

# Target: CaLsb1
# Test: as above
# Protocol: as §1
row,Binder,SPOT peptide array binding signal intensity
1,B1,1.5

# Target: CaLsb4
# Test: as above
# Protocol: as §1
row,Binder,SPOT peptide array binding signal intensity
1,B1,37.5

# Target: CaMyo5
# Test: as above
# Protocol: as §1
row,Binder,SPOT peptide array binding signal intensity
1,B1,28

# Target: CaNbp2
# Test: as above
# Protocol: as §1
row,Binder,SPOT peptide array binding signal intensity
1,B1,287

# Target: CaRvs167
# Test: as above
# Protocol: as §1
row,Binder,SPOT peptide array binding signal intensity
1,B1,64.2

# Target: CaRvs167-3
# Test: as above
# Protocol: as §1
row,Binder,SPOT peptide array binding signal intensity
1,B1,1010

# Target: CaSho1
# Test: as above
# Protocol: as §1
row,Binder,SPOT peptide array binding signal intensity
1,B1,588

# Target: CaSla1-D1-D2
# Test: as above
# Protocol: as §1
row,Binder,SPOT peptide array binding signal intensity
1,B1,≤ 0

# Target: CaSla1-D3
# Test: as above
# Protocol: as §1
row,Binder,SPOT peptide array binding signal intensity
1,B1,45.5

# Target: ScAbp1
# Test: as above
# Protocol: as §1
row,Binder,SPOT peptide array binding signal intensity
1,B1,49

# Target: ScBbc1
# Test: as above
# Protocol: as §1
row,Binder,SPOT peptide array binding signal intensity
1,B1,1.25

# Target: ScBem1-D1
# Test: as above
# Protocol: as §1
row,Binder,SPOT peptide array binding signal intensity
1,B1,102

# Target: ScBzz1-D1
# Test: as above
# Protocol: as §1
row,Binder,SPOT peptide array binding signal intensity
1,B1,94

# Target: ScBzz1-D2
# Test: as above
# Protocol: as §1
row,Binder,SPOT peptide array binding signal intensity
1,B1,118

# Target: ScCyk3
# Test: as above
# Protocol: as §1
row,Binder,SPOT peptide array binding signal intensity
1,B1,89

# Target: ScFus1
# Test: as above
# Protocol: as §1
row,Binder,SPOT peptide array binding signal intensity
1,B1,1180

# Target: ScHof1
# Test: as above
# Protocol: as §1
row,Binder,SPOT peptide array binding signal intensity
1,B1,1

# Target: ScHse1
# Test: as above
# Protocol: as §1
row,Binder,SPOT peptide array binding signal intensity
1,B1,1930

# Target: ScLsb1
# Test: as above
# Protocol: as §1
row,Binder,SPOT peptide array binding signal intensity
1,B1,1.5

# Target: ScLsb2
# Test: as above
# Protocol: as §1
row,Binder,SPOT peptide array binding signal intensity
1,B1,9

# Target: ScLsb3
# Test: as above
# Protocol: as §1
row,Binder,SPOT peptide array binding signal intensity
1,B1,127

# Target: ScLsb4
# Test: as above
# Protocol: as §1
row,Binder,SPOT peptide array binding signal intensity
1,B1,4.5

# Target: ScMyo3
# Test: as above
# Protocol: as §1
row,Binder,SPOT peptide array binding signal intensity
1,B1,≤ 0

# Target: ScMyo5
# Test: as above
# Protocol: as §1
row,Binder,SPOT peptide array binding signal intensity
1,B1,6

# Target: ScNbp2
# Test: as above
# Protocol: as §1
row,Binder,SPOT peptide array binding signal intensity
1,B1,176

# Target: ScPex13
# Test: as above
# Protocol: as §1
row,Binder,SPOT peptide array binding signal intensity
1,B1,1.75

# Target: ScRvs167
# Test: as above
# Protocol: as §1
row,Binder,SPOT peptide array binding signal intensity
1,B1,20.3

# Target: ScSho1
# Test: as above
# Protocol: as §1
row,Binder,SPOT peptide array binding signal intensity
1,B1,1770

# Target: ScSla1-D1-D2
# Test: as above
# Protocol: as §1
row,Binder,SPOT peptide array binding signal intensity
1,B1,≤ 0

# Target: ScSla1-D3
# Test: as above
# Protocol: as §1
row,Binder,SPOT peptide array binding signal intensity
1,B1,5.75

# Target: SpAbp1-D1
# Test: as above
# Protocol: as §1
row,Binder,SPOT peptide array binding signal intensity
1,B1,198

# Target: SpBbc1
# Test: as above
# Protocol: as §1
row,Binder,SPOT peptide array binding signal intensity
1,B1,0.5

# Target: SpBzz1-D1
# Test: as above
# Protocol: as §1
row,Binder,SPOT peptide array binding signal intensity
1,B1,315

# Target: SpBzz1-D2
# Test: as above
# Protocol: as §1
row,Binder,SPOT peptide array binding signal intensity
1,B1,≤ 0

# Target: SpCyk3
# Test: as above
# Protocol: as §1
row,Binder,SPOT peptide array binding signal intensity
1,B1,10

# Target: SpHof1
# Test: as above
# Protocol: as §1
row,Binder,SPOT peptide array binding signal intensity
1,B1,252

# Target: SpHof1-2
# Test: as above
# Protocol: as §1
row,Binder,SPOT peptide array binding signal intensity
1,B1,24.2

# Target: SpHof1-3
# Test: as above
# Protocol: as §1
row,Binder,SPOT peptide array binding signal intensity
1,B1,441

# Target: SpHse1
# Test: as above
# Protocol: as §1
row,Binder,SPOT peptide array binding signal intensity
1,B1,1330

# Target: SpLsb1
# Test: as above
# Protocol: as §1
row,Binder,SPOT peptide array binding signal intensity
1,B1,1.25

# Target: SpLsb4
# Test: as above
# Protocol: as §1
row,Binder,SPOT peptide array binding signal intensity
1,B1,20

# Target: SpMyo1
# Test: as above
# Protocol: as §1
row,Binder,SPOT peptide array binding signal intensity
1,B1,6.5

# Target: SpNbp2
# Test: as above
# Protocol: as §1
row,Binder,SPOT peptide array binding signal intensity
1,B1,76

# Target: SpPex13
# Test: as above
# Protocol: as §1
row,Binder,SPOT peptide array binding signal intensity
1,B1,16

# Target: SpRvs167
# Test: as above
# Protocol: as §1
row,Binder,SPOT peptide array binding signal intensity
1,B1,13.7

# Target: SpSla1-D1-D2
# Test: as above
# Protocol: as §1
row,Binder,SPOT peptide array binding signal intensity
1,B1,≤ 0

# Target: SpSla1-D3
# Test: as above
# Protocol: as §1
row,Binder,SPOT peptide array binding signal intensity
1,B1,6
